This excerpt belongs to a sample that is enriched for hits.
miR122 inh: miR-122 suppressors via Renilla sensor increase, primary screen, cell-based, Huh7 psiCHECK-miR122, Renilla luciferase, single point; 48 h; activation, % at 12.5 µM; hit rate 0.14% among 340,000; AID 623901, 2012;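 active means mean activation of 30% or more, with every replicate also reaching 30%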;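 further: 0% = median of neutral control wells and 100% = median of positive control wells; higher luciferase signal means stronger suppression of miR-122 activity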
An asterisk follows results filed as active.

SMILES | miR122 inh
C[C@H](CO)N1C[C@H](C)[C@H](CN(C)C(=O)C2CCOCC2)Oc2ncc(-c3ccncc3)cc2C1=O | 3.1
CCCNC(=O)N1[C@H](CNC(=O)c2ccc(F)cc2)[C@H](c2ccccc2)[C@@H]1CO | 41.7*
COc1ccc(C#Cc2cnc3c(c2)C(=O)N([C@H](C)CO)C[C@H](C)[C@@H](CN(C)CC2CCOCC2)O3)cc1 | 7.6
C[C@@H]1CN([C@H](C)CO)C(=O)c2cc(C#CC3(O)CCCC3)cnc2O[C@@H]1CN(C)Cc1cncnc1 | 1.8
C[C@@H]1CN([C@H](C)CO)S(=O)(=O)c2ccc(-c3cccc(C#N)c3)cc2O[C@@H]1CN(C)Cc1ccccn1 | -2.1
Cc1cc(NS(=O)(=O)c2ccc(NC(=O)C(CC(C)C)N3C(=O)c4ccccc4C3=O)cc2)nc(C)n1 (stereo unspecified) | 34.6*
CC(C)CC#Cc1ccc2c(c1)O[C@H](CN(C)C(=O)c1cnccn1)[C@H](C)CN([C@@H](C)CO)S2(=O)=O | 36.1*
CC(=O)N(C)C[C@H]1Oc2cc(C#C[C@H](C)O)ccc2S(=O)(=O)N([C@@H](C)CO)C[C@@H]1C | 0.7
CCOc1ccc(-c2nnc(SCC(=O)Nc3ccc4c(c3)c3ccccc3n4CC)n2N)cc1 | 53.6*
C[C@@H]1CN([C@H](C)CO)C(=O)c2cc(/C=C/c3ccccc3)cnc2O[C@@H]1CN(C)C(=O)c1cccnc1 | 3.8
CCOC(=O)c1ccc(NC(=O)c2ccc(CN3CCOCC3)cc2)cc1 | 37.6*
COCC(=O)Nc1ccc2c(c1)OC[C@@H](C)N(C(C)=O)C[C@H](C)[C@H](OC)CN(C)C2=O | -4.5
COc1ccc(C#Cc2cnc3c(c2)C(=O)N([C@H](C)CO)C[C@H](C)[C@H](CN(C)Cc2ccncc2)O3)cc1OC | -0.2
COc1ccc(-c2cnc3c(c2)C(=O)N([C@H](C)CO)C[C@@H](C)[C@@H](CN(C)C(=O)C2CCOCC2)O3)cc1 | -3.2
CCC(=O)Nc1ccc2c(c1)OC[C@@H](C)N(C(=O)c1ccncc1)C[C@@H](C)[C@H](OC)CN(C)C2=O | 1.5
C/C=C/c1cnc2c(c1)C(=O)N([C@@H](C)CO)C[C@H](C)[C@H](CN(C)C(=O)Cc1cccnc1)O2 | -0.6
COc1cccc(S(=O)(=O)N(C)C[C@@H]2Oc3ncc(C#CCC(C)C)cc3C(=O)N([C@H](C)CO)C[C@H]2C)c1 | 2.9
C[C@@H]1CN([C@@H](C)CO)S(=O)(=O)c2ccc(-c3ccccc3)cc2O[C@@H]1CN(C)C(=O)CC1CC1 | 7.4
C[C@@H]1CN([C@@H](C)CO)S(=O)(=O)c2ccc(C#C[C@@H](C)O)cc2O[C@@H]1CN(C)C | 5.9
CCc1c(C(=O)NCc2ccccc2Cl)[nH]c(C)c1C(C)=O | -118.3
CCCC#Cc1cnc2c(c1)C(=O)N([C@H](C)CO)C[C@H](C)[C@@H](CN(C)C(=O)C1CC1)O2 | -9.9
COc1cccc(NC(=O)N(C)C[C@H]2Oc3cc(-c4cccc(C(=O)N(C)C)c4)ccc3S(=O)(=O)N([C@@H](C)CO)C[C@H]2C)c1 | -11.9
COc1cccc(-c2cnc3c(c2)C(=O)N([C@H](C)CO)C[C@H](C)[C@H](CN(C)Cc2cccc(C(F)(F)F)c2)O3)c1 | 0.5
C[C@H](O)C#Cc1cnc2c(c1)C(=O)N([C@@H](C)CO)C[C@H](C)[C@H](CN(C)C(=O)CN(C)C)O2 | -4.2
C[C@H]1CN([C@@H](C)CO)C(=O)c2cc(-c3ccc(F)cc3)cnc2O[C@@H]1CN(C)C(=O)c1ccccn1 | 4.7
SMILES | miR122 inh
C[C@@H]1CN([C@H](C)CO)S(=O)(=O)c2ccc(-c3ccccc3)cc2O[C@H]1CN(C)C(=O)CC1CC1 | -0.8
C[C@@H]1CN([C@H](C)CO)S(=O)(=O)c2ccc(-c3ccncc3)cc2O[C@H]1CN(C)C(=O)C1CC1 | -13.2
CCN(CC)c1ccc(C(=C2C=CC(=[N+](CC)CC)C=C2)c2ccc(N(CC)CC)cc2)cc1 | 37.8*
C[C@H](CO)N1C[C@H](C)[C@@H](CN(C)Cc2ccc3c(c2)OCO3)Oc2c(NC(=O)Nc3ccccc3)cccc2C1=O | -95.4
COc1ccccc1S(=O)(=O)N(C)C[C@H]1Oc2ncc(-c3ccc(C)cc3)cc2C(=O)N([C@H](C)CO)C[C@@H]1C | 2.2
C[C@H]1CN([C@@H](C)CO)C(=O)c2cc(/C=C/c3ccccc3)cnc2O[C@H]1CN(C)C(=O)C1CCC1 | 4.6
CC(OC(=O)c1cccc(S(=O)(=O)Nc2cccc(C(F)(F)F)c2)c1)C(=O)Nc1ccc2c(c1)OCCO2 (stereo unspecified) | -101.3
CCCNC(=O)N(C)C[C@H]1Oc2cc(Br)ccc2S(=O)(=O)N([C@H](C)CO)C[C@H]1C | -10.3
CO[C@H]1CN(C)C(=O)c2ccc(NC(=O)Nc3ccccc3)cc2OC[C@@H](C)N(C(C)=O)C[C@H]1C | -2.4
FC(F)(F)c1cnc(N2CCCN(C(=S)Nc3ccccc3)CC2)c(Cl)c1 | 37.1*
COc1ccccc1C(=O)Nc1ccc2c(c1)C(=O)N(C)[C@H]1CC[C@H](CC(=O)NCc3ccc(Cl)c(Cl)c3)O[C@@H]1CO2 | -138.9
Cc1cc(C)c2c(c1)/C(=C/C(=O)c1ccc(Br)s1)C(=O)N2 | 42.9*
C[C@@H]1CN([C@H](C)CO)C(=O)c2cc(-c3cncnc3)cnc2O[C@H]1CN(C)Cc1ccccc1 | -2.5
CCNC(=O)C[C@@H]1CC[C@H]2[C@@H](COc3ccc(NC(=O)Nc4ccc(F)cc4)cc3C(=O)N2C)O1 | 50.0*
COc1ccc(NS(=O)(=O)c2cc(NS(=O)(=O)c3cccs3)ccc2C)cc1 | -94.2
COC(=O)c1ccc(NS(=O)(=O)c2cc(C)ccc2OC)cc1 | -149.8
CCCC#Cc1ccc2c(c1)O[C@@H](CN(C)C(=O)c1cccnc1)[C@H](C)CN([C@@H](C)CO)S2(=O)=O | -18.3
CC(C)CC#Cc1cnc2c(c1)C(=O)N([C@H](C)CO)C[C@@H](C)[C@H](CN(C)C(=O)NC1CCCC1)O2 | -3.2
COCC#Cc1ccc2c(c1)O[C@H](CN(C)C(=O)C1CCOCC1)[C@@H](C)CN([C@H](C)CO)S2(=O)=O | -3.4
C[C@@H]1CN([C@H](C)CO)C(=O)c2cc(/C=C/c3ccccc3)cnc2O[C@H]1CN(C)C(=O)c1cccnc1 | 8.8
Cc1ccc(-c2ccc3c(c2)O[C@@H](CN(C)C(=O)NC(C)C)[C@H](C)CN([C@H](C)CO)S3(=O)=O)cc1 | -27.7
C[C@@H]1CN([C@@H](C)CO)C(=O)c2cc(C#Cc3ccccn3)cnc2O[C@H]1CN(C)C(=O)CCN1CCCCC1 | -1.8
C[C@H](CO)N1C[C@H](C)[C@H](CN(C)C(=O)c2ccc(F)cc2)Oc2ncc(C3=CCCCC3)cc2C1=O | 2.6
C[C@@H]1CN([C@@H](C)CO)S(=O)(=O)c2ccc(C#Cc3ccccc3F)cc2O[C@@H]1CN(C)C(=O)c1ccc2c(c1)OCO2 | 41.2*
CNC[C@@H]1Oc2cc(-c3cccc(F)c3)ccc2S(=O)(=O)N([C@@H](C)CO)C[C@H]1C | 3.4

Screening results (PubChem BioAssay)
